# From PMC9911399, “Two distinct binding modes provide the RNA-binding protein RbFox with extraordinary sequence specificity”
# Residue numbers refer to the chain shown, from its start. Over roughly 16,000 sequences, “ka relative to ugcaugu” has its median near 0.0091; the highest 2% begin near 0.032. Many of the other results were omitted from the sample, so the highest values are more common in it than they were.
# T1: RBFOX1 RRM (Homo sapiens, UniProt Q9NWB1 109-208)
# T1 sequence: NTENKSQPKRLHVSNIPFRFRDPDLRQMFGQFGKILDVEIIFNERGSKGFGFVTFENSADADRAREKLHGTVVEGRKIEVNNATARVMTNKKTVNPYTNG
# B1: ACAGACA (DNA:RNA)
# RNA: GGGAGACCGGAAUUCAGAUUGUCCACAGACAUUAAAUCCCGUCGUAGCCACCA
# DNA 1: CAATCTGAATTCCGGTCTCCC
# DNA 2: TGGTGGCTACGACGGGATT
# B2: UCACUAC (DNA:RNA)
# RNA: B1 RNA with A25U, G28C, A29U, C30A, A31C
# DNA 1: CAATCTGAATTCCGGTCTCCC
# DNA 2: TGGTGGCTACGACGGGATT
# B3: GGCAAAG (DNA:RNA)
# RNA: B1 RNA with A25G, C26G, A27C, G28A, C30A, A31G
# DNA 1: CAATCTGAATTCCGGTCTCCC
# DNA 2: TGGTGGCTACGACGGGATT
# B4: UGGAGUG (DNA:RNA)
# RNA: GGGAGACCGGAAUUCAGAUUGUCCUGGAGUGUUAAAUCCCGUCGUAGCCACCA
# DNA 1: CAATCTGAATTCCGGTCTCCC
# DNA 2: TGGTGGCTACGACGGGATT
# B5: UGGAUCC (DNA:RNA)
# RNA: B4 RNA with G29U, U30C, G31C
# DNA 1: CAATCTGAATTCCGGTCTCCC
# DNA 2: TGGTGGCTACGACGGGATT
# B6: UGGAAUG (DNA:RNA)
# RNA: B4 RNA with G29A
# DNA 1: CAATCTGAATTCCGGTCTCCC
# DNA 2: TGGTGGCTACGACGGGATT
# B7: UGGAGAU (DNA:RNA)
# RNA: B4 RNA with U30A, G31U
# DNA 1: CAATCTGAATTCCGGTCTCCC
# DNA 2: TGGTGGCTACGACGGGATT
# B8: UGUUGUC (DNA:RNA)
# RNA: B4 RNA with G27U, A28U, G31C
# DNA 1: CAATCTGAATTCCGGTCTCCC
# DNA 2: TGGTGGCTACGACGGGATT
# B9: UGGAUCG (DNA:RNA)
# RNA: B4 RNA with G29U, U30C
# DNA 1: CAATCTGAATTCCGGTCTCCC
# DNA 2: TGGTGGCTACGACGGGATT
# B10: UGUCGUG (DNA:RNA)
# RNA: B4 RNA with G27U, A28C
# DNA 1: CAATCTGAATTCCGGTCTCCC
# DNA 2: TGGTGGCTACGACGGGATT
# B11: UGUCGUC (DNA:RNA)
# RNA: B4 RNA with G27U, A28C, G31C
# DNA 1: CAATCTGAATTCCGGTCTCCC
# DNA 2: TGGTGGCTACGACGGGATT
# B12: UGGAUCU (DNA:RNA)
# RNA: B4 RNA with G29U, U30C, G31U
# DNA 1: CAATCTGAATTCCGGTCTCCC
# DNA 2: TGGTGGCTACGACGGGATT
# B13: UGGAGAA (DNA:RNA)
# RNA: B4 RNA with U30A, G31A
# DNA 1: CAATCTGAATTCCGGTCTCCC
# DNA 2: TGGTGGCTACGACGGGATT
# B14: UGGAGAG (DNA:RNA)
# RNA: B4 RNA with U30A
# DNA 1: CAATCTGAATTCCGGTCTCCC
# DNA 2: TGGTGGCTACGACGGGATT
# B15: UGUCUUG (DNA:RNA)
# RNA: B4 RNA with G27U, A28C, G29U
# DNA 1: CAATCTGAATTCCGGTCTCCC
# DNA 2: TGGTGGCTACGACGGGATT
# B16: CAGAAAA (DNA:RNA)
# RNA: B1 RNA with A25C, C26A, A27G, G28A, C30A
# DNA 1: CAATCTGAATTCCGGTCTCCC
# DNA 2: TGGTGGCTACGACGGGATT
# B17: UGGGUAG (DNA:RNA)
# RNA: B4 RNA with A28G, G29U, U30A
# DNA 1: CAATCTGAATTCCGGTCTCCC
# DNA 2: TGGTGGCTACGACGGGATT
# B18: CCCAAGA (DNA:RNA)
# RNA: B1 RNA with A25C, A27C, G28A, C30G
# DNA 1: CAATCTGAATTCCGGTCTCCC
# DNA 2: TGGTGGCTACGACGGGATT
# B19: UCGCCGG (DNA:RNA)
# RNA: B4 RNA with G26C, A28C, G29C, U30G
# DNA 1: CAATCTGAATTCCGGTCTCCC
# DNA 2: TGGTGGCTACGACGGGATT
# B20: CUAGUGU (DNA:RNA)
# RNA: B1 RNA with A25C, C26U, A29U, C30G, A31U
# DNA 1: CAATCTGAATTCCGGTCTCCC
# DNA 2: TGGTGGCTACGACGGGATT
# Biological target: T1, RBFOX1 RRM
# Experiment: EMSA; HiTS-Eq, 1 nM pool, 10 min; buffer printed only for the single-RNA assays: 10 mM Tris pH 7.5, 150 mM NaCl, 3.4 mM EDTA, 0.001% NP-40, 30 C
# Settings: tags: His6 N-terminal (pET28a); label: 5' 32P
# Procedure, shortened: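 Purified RbFox RRM (wild type or mutant) was equilibrated for 10 min in 50 µL with 1 nM of a 5′-radiolabelled pool of RNA with 7 randomized nucleotides, its flanks annealed to DNA oligonucleotides, across increasing protein concentrations. Free RNA was separated by 8% native PAGE, excised, reverse-transcribed, PCR-barcoded and sequenced on an Illumina HiSeq 2500. Relative association constants came from read-count changes of each variant against the control reaction, normalised to the cognate motif.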
row,Binder,binding signal
1,B1,0.00018 KA relative to UGCAUGU
2,B2,0.000713 KA relative to UGCAUGU
3,B3,0.00447 KA relative to UGCAUGU
4,B4,0.0323 KA relative to UGCAUGU
5,B5,0.0229 KA relative to UGCAUGU
6,B6,0.0953 KA relative to UGCAUGU
7,B7,0.0283 KA relative to UGCAUGU
8,B8,0.0242 KA relative to UGCAUGU
9,B9,0.0333 KA relative to UGCAUGU
10,B10,0.0277 KA relative to UGCAUGU
11,B11,0.0214 KA relative to UGCAUGU
12,B12,0.0236 KA relative to UGCAUGU
13,B13,0.0194 KA relative to UGCAUGU
14,B14,0.0249 KA relative to UGCAUGU
15,B15,0.0447 KA relative to UGCAUGU
16,B16,0.000855 KA relative to UGCAUGU
17,B17,0.0258 KA relative to UGCAUGU
18,B18,0.00241 KA relative to UGCAUGU
19,B19,0.0169 KA relative to UGCAUGU
20,B20,0.0159 KA relative to UGCAUGU
